The panel holds about 79,000 compounds, 15% with a hit somewhere; the sample as a whole holds those more often. Activity calls are given as the source filed them. Cut-off read from the data, not from the text of the source: active = growth inhibition above about 70%; inactive = the rest.
Legend:
[1] = NCI Yeast Anticancer Drug Screen. Data for the rad52 strain (AID 147);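 note: 0% = growth of vehicle-treated control cultures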; conditions: S. cerevisiae rad52 mutant growth inhibition, hits give high values
Summary of the method: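 The repair-mutant yeast strain was incubated with compounds, then growth was read and inhibition derived relative to vehicle.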

[2] = NCI Yeast Anticancer Drug Screen. Data for the wt1 strain (AID 149);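 note: 0% = growth of vehicle-treated wt1 cultures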; conditions: S. cerevisiae wt1 strain (SPY 50644) growth inhibition, hits give high values
Summary of the method: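 Each compound is tested on wt1 yeast and the loss of growth versus vehicle gives the inhibition value.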

[3] = NCI Yeast Anticancer Drug Screen. Data for the rad50EPP+ strain (AID 151);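 note: 0% = growth of vehicle-treated control cultures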; conditions: S. cerevisiae rad50 mutant strain, hits give high values
Summary of the method: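 Vehicle-normalised growth inhibition; rad50EPP+ yeast strain, altered in DNA damage repair, compound-treated.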

[4] = NCI Yeast Anticancer Drug Screen. Data for the rad50 strain (AID 155);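 note: 0% = growth of vehicle-only cultures of the same strain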; conditions: S. cerevisiae rad50 strain growth inhibition, hits give high values
Summary of the method: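 Vehicle-treated cultures provide the reference for the growth inhibition reported for compound-exposed, repair-deficient yeast.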

[5] = NCI Yeast Anticancer Drug Screen. Data for the mec2-1 strain (AID 157); conditions: S. cerevisiae mec2-1 strain, hits give high values
Summary of the method: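 Mutant yeast (mec2-1) grown with compound; growth inhibition relative to vehicle control reported.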

[6] = NCI Yeast Anticancer Drug Screen. Data for the rad14 strain (AID 159);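 note: 0% = growth of vehicle-treated control cultures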; conditions: S. cerevisiae rad14 strain growth inhibition, hits give high values
Summary of the method: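 Inhibition of growth is reported for a repair-deficient yeast mutant following compound treatment, calculated relative to cultures that received vehicle.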

[7] = NCI Yeast Anticancer Drug Screen. Data for the sgs1 mgt1 strain (AID 161);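 note: 0% = growth of cultures given vehicle only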; conditions: S. cerevisiae sgs1 mgt1 strain, hits give high values
Summary of the method: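 Yeast cells carrying a defined DNA-repair defect were exposed to test compounds. Growth inhibition was measured relative to vehicle-treated controls.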

[8] = NCI Yeast Anticancer Drug Screen. Data for the CLN2oe strain (AID 163);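 note: 0% = growth of vehicle-only control cultures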; conditions: S. cerevisiae CLN2oe strain, hits give high values
Summary of the method: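 Compounds are applied to yeast harbouring a defined cell-cycle control change; reduced growth compared with vehicle-treated controls gives the value.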

[9] = NCI Yeast Anticancer Drug Screen. Data for the cln2 rad14 strain (AID 165);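 note: 0% = growth equal to vehicle treated cultures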; conditions: S. cerevisiae cln2 rad14 strain, hits give high values
Summary of the method: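 Readout is yeast growth inhibition versus vehicle-treated controls, using a strain with cln2 and rad14 alterations exposed to compound.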

[10] = NCI Yeast Anticancer Drug Screen. Data for the bub3 strain (AID 167); conditions: S. cerevisiae bub3 mutant strain, hits give high values
Summary of the method: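 Mutant yeast screening strain plus compound; vehicle-treated cultures serve as the 0% inhibition reference.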

[11] = NCI Yeast Anticancer Drug Screen. Data for the mlh1 strain (AID 171);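 note: 0% = growth of vehicle-treated control cultures of the same strain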; conditions: S. cerevisiae mlh1 strain growth inhibition, hits give high values
Summary of the method: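 Measured: yeast growth. Reference: vehicle-treated controls. Organism: strain with a defined alteration affecting DNA damage repair or cell cycle control, treated with compound.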

[12] = NCI Yeast Anticancer Drug Screen. Data for the sgs1 strain (AID 173);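 note: 0% = growth of vehicle-only control cultures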; conditions: S. cerevisiae sgs1 mutant, hits give high values
Summary of the method: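 Each compound was added to cultures of the altered yeast strain. Growth was recorded, and inhibition was derived by comparison with vehicle controls.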

[13] = NCI Yeast Anticancer Drug Screen. Data for the mlh1 rad18 strain (AID 175); conditions: S. cerevisiae mlh1 rad18 strain growth inhibition, hits give high values
Summary of the method: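 Genetically defined yeast (DNA repair-deficient) exposed to compounds; growth inhibition determined relative to vehicle.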

[14] = at 5.0 µM (retest, dose inferred, filed as 0.5)
[15] = at 50.0 µM (retest, dose inferred, filed as 5.0)

Measured: growth inhibition

CC(C)(C)c1ccc(O)c(C(c2ccc([N+](=O)[O-])cc2)c2cc(C(C)(C)C)ccc2O)c1
active: [1]; at 33.0 µM 79% | [1]; at 100.0 µM 84% | [2]; at 33.0 µM 81% | [2]; at 100.0 µM 90% | [4]; at 33.0 µM 85% | [4]; [15] 88% | [4]; at 50.0 µM 84.3% | [4]; at 100.0 µM 92% | [5]; at 33.0 µM 85% | [5]; [15] 94% | [5]; at 50.0 µM 89% | [5]; at 100.0 µM 92% | [6]; at 33.0 µM 71% | [6]; at 100.0 µM 90% | [7]; [15] 93% | [8]; at 33.0 µM 80% | [8]; at 100.0 µM 91% | [9]; [15] 93% | [9]; at 50.0 µM 82.8% | [10]; at 33.0 µM 88% | [10]; [15] 94% | [10]; at 50.0 µM 84.2% | [10]; at 100.0 µM 92% | [11]; at 33.0 µM 90% | [11]; at 100.0 µM 93% | [12]; at 33.0 µM 82% | [12]; at 100.0 µM 93% | [13]; [15] 93% | [13]; at 50.0 µM 80.2%
inactive: [1]; at 1.2 µM 29% | [1]; at 3.7 µM 24% | [1]; at 11.0 µM 57% | [2]; at 1.2 µM -2% | [2]; at 3.7 µM -4% | [2]; at 11.0 µM 42% | [3]; at 1.2 µM 7% | [3]; at 3.7 µM -8% | [3]; at 11.0 µM -24% | [3]; at 33.0 µM -14% | [3]; at 100.0 µM -10% | [4]; at 1.2 µM 19% | [4]; at 3.7 µM 14% | [4]; [14] 21% | [4]; at 11.0 µM 61% | [5]; at 1.2 µM -1% | [5]; at 3.7 µM 14% | [5]; [14] 7% | [5]; at 11.0 µM 57% | [6]; at 1.2 µM -9% | [6]; at 3.7 µM -24% | [6]; at 11.0 µM 14% | [7]; [14] 29% | [7]; at 50.0 µM 29.1% | [8]; at 1.2 µM 2% | [8]; at 3.7 µM 19% | [8]; at 11.0 µM 38% | [9]; [14] 43% | [10]; at 1.2 µM 9% | [10]; at 3.7 µM 16% | [10]; [14] 33% | [10]; at 11.0 µM 53% | [11]; at 1.2 µM 12% | [11]; at 3.7 µM 6% | [11]; at 11.0 µM 29% | [12]; at 1.2 µM 22% | [12]; at 3.7 µM 13% | [12]; at 11.0 µM 40% | [13]; [14] 36%
